Measurements from the supplement of paper PMC6555819.

Legend:
Assay in all cases: PBM binding z-score (relative to random genomic background probes); higher = stronger binding; sequences stand for … in GC…GCGATTGACAGCGTAGAATGAAGG
[1] = tested on: PPARg:RXRa DBDmut IVT, anti-RXR (DBD mutation: RXRa K156A/R161A, NR concentration 270 nM, RXRa partner concentration 90 nM)
Outline: (§1)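 Scanned fluorescence from custom Agilent 4×180K protein-binding microarrays was regression-normalized. Binding z-scores use random background probes as reference. Ligand-free nuclear receptor dimers were incubated on the arrays for 1 h and detected with antibodies against each partner (one per run).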

[2] = tested on: PPARg:RXRa IVT, anti-PPARg (NR concentration 270 nM, RXRa partner concentration 90 nM)
Outline: as §1

[3] = tested on: PPARg DBDmut:RXRa IVT, anti-PPARg (DBD mutation: PPARg1 K132A/R137A, NR concentration 270 nM, RXRa partner concentration 90 nM)
Outline: as §1

[4] = tested on: PPARg DBDmut IVT, anti-PPARg (DBD mutation: PPARg1 K132A/R137A, NR concentration 270 nM)
Outline: as §1

[5] = tested on: PPARg homodimer (NR concentration 180 nM)
Outline: as §1

[6] = tested on: PXR:RXRa (NR concentration 270 nM, RXRa partner concentration 90 nM)
Outline: as §1

[7] = tested on: PXR homodimer (NR concentration 270 nM)
Outline: as §1

[8] = tested on: RARa:RXR (NR concentration 270 nM, RXRa partner concentration 90 nM)
Outline: as §1

[9] = tested on: RARa homodimer (NR concentration 270 nM)
Outline: as §1

[10] = tested on: RARb:RXRa (NR concentration 270 nM, RXRa partner concentration 90 nM)
Outline: as §1

[11] = tested on: RARb homodimer (NR concentration 270 nM)
Outline: as §1

[12] = tested on: RARg:RXRa (NR concentration 270 nM, RXRa partner concentration 90 nM)
Outline: as §1

[13] = tested on: RARg homodimer (NR concentration 270 nM)
Outline: as §1

[14] = tested on: RXRa DBDmut IVT, anti-RXR (DBD mutation: RXRa K156A/R161A, NR concentration 90 nM)
Outline: as §1

[15] = tested on: RXRa homodimer (NR concentration 180 nM)
Outline: as §1

[16] = tested on: THRa:RXRa (NR concentration 90 nM, RXRa partner concentration 90 nM)
Outline: as §1

[17] = tested on: THRa homodimer (NR concentration 90 nM)
Outline: as §1

[18] = tested on: VDR:RXRa (NR concentration 270 nM, RXRa partner concentration 90 nM)
Outline: as §1

[19] = tested on: VDR homodimer (NR concentration 270 nM)
Outline: as §1

Sequence	PBM binding z-score [1]	PBM binding z-score [2]	PBM binding z-score [3]	PBM binding z-score [4]	PBM binding z-score [5]	PBM binding z-score [6]	PBM binding z-score [7]	PBM binding z-score [8]	PBM binding z-score [9]	PBM binding z-score [10]	PBM binding z-score [11]	PBM binding z-score [12]	PBM binding z-score [13]	PBM binding z-score [14]	PBM binding z-score [15]	PBM binding z-score [16]	PBM binding z-score [17]	PBM binding z-score [18]	PBM binding z-score [19]
CCTCGGAGGACAACAGGCGGTCAGAGCTGCCAGA	-0.178	-0.851	-1.43	-1.37	-0.158	-0.464	-0.435	-0.312	-0.034	1.61	1.43	1.07	1.63	-0.164	-0.341	0.64	-0.125	-0.555	-0.0839
ATCTCTAGCTAACAAGTTCAGTGAAAGAGAGGAC	-0.615	0.373	0.64	1.17	0.988	1.36	1.62	0.744	1.13	1.15	1.31	0.734	0.987	0.511	0.529	1	0.651	1.64	2.47
TCTTGTAGATCAAGCAGGTTTAGAAAGCCTGAGT	1.37	0.0829	-0.44	0.305	-0.478	0.273	-0.0713	-0.152	-0.252	-0.191	-0.518	-0.361	-0.474	0.521	-0.16	-0.173	-0.583	0.444	0.0833
TGGATGAGGTTAAAGATCAGGGAACGTGGCGTCG	0.289	1.92	1.51	0.255	1.99	2.71	1.07	3.96	0.62	2.37	1.38	2.75	1.59	1.46	4.05	2.88	1.11	2.32	1.42
ATCTCTTGGTAAAAGTTCAGTGAATCCCGAGGAT	-0.122	0.894	0.627	0.652	1.46	1.83	1.58	1.1	1.12	2.37	2.43	1.43	1.95	0.705	1.02	0.75	0.436	1.14	1.86
ACTAGCAGGCCAAGGGTCACTCAGGATTAGTCCG	1.05	3.72	-0.273	-0.162	4.08	3.21	-0.196	4.33	0.739	3.59	3.78	4.35	3.59	0.461	4.24	2.7	0.0494	3.03	1.22
GCTAGCAGGCCATTTGGGTCACTCGATGACGGGC	2.18	2.18	-0.31	-1.28	-0.101	0.388	-0.29	0.794	-0.742	1.39	1.9	0.925	1.25	0.253	0.666	1.66	0.48	0.762	0.416
TATCCTAGGTCATTGGGCCAGTATAGTACGCATC	4.13	5.49	1.68	3.21	2.35	2.21	0.746	2.96	0.931	3.98	3.29	4.22	4.55	2.33	3.37	3.25	1.52	3.04	1.65
CCTAGTTGGTCAGGAGATCACACACCGGATATGA	0.463	0.766	0.576	0.266	1.26	0.215	0.728	0.415	1.34	0.518	0.781	0.628	1.01	0.108	0.347	-0.184	0.385	0.242	0.435
CAAACTAGGACAAAGGTCAAAGTCGAGCCAACCA	6.48	7.54	2.91	1.8	4.89	5.62	2.1	6.43	3.25	4.8	4.67	6.7	5.88	2.3	7.22	4.13	1.18	4.93	2.51
AGTCTAAGTTCAGGACGAGGTAACGTAAAGCACG	-0.507	0.167	0.154	0.579	1.1	2.21	1.18	1.79	0.351	2.95	1.85	3.11	2.65	3.28	1.57	3.56	1.99	2.58	2.62
TCTATTAGTTGAAGGGAAACCGACGAGTCCGTTT	2.49	-0.0119	0.417	1.24	1.32	0.508	0.678	0.362	1.42	0.377	-0.0745	-0.0691	-0.0615	1.6	0.396	-0.149	0.214	0.851	1.19
TCATATAGTTAATACAGGTGAAAGTCGGCATCTA	2.82	1.74	1.53	1.48	1.32	1.05	0.721	1.59	2.34	0.914	0.692	0.857	0.789	2.12	1.2	1.02	0.515	1.26	0.657
CGTCAAAGTTCAACTAAGGTAATGTAAAGCACGC	0.526	2.28	0.986	1.3	3.39	5.58	3.59	4.17	1.99	5.18	4.29	5.86	6.53	4.51	5.18	5.18	1.31	4.8	3.69
ACAGACAGGGGAGTGAAGGTAACTCAGCTGGACG	-0.166	-0.191	0.22	-0.386	0.229	-0.136	0.147	-0.342	0.313	0.21	0.179	-0.128	0.208	-0.277	0.0403	0.674	0.101	-0.347	-0.467
CCAGACAGGTGAGAAGGTCACTCAGCCTCGATTA	1.76	2.14	-0.281	-1.25	3.61	3.25	1.11	4.09	2.83	3.58	4.12	4.65	3.85	0.8	3.76	2.46	0.916	2.66	1.36
TCTTGTAGATCAAAGGTTAAGAACGCCGAAGCCT	2.38	3.76	0.351	0.234	1.19	2	0.16	2.42	0.244	1.86	1.51	1.82	0.951	0.794	3.38	1.53	-0.428	1.47	0.13
CAAACTGGGTCAAGAGGTCAAAGTCCGCTTCCCG	7.83	8.28	2.26	1.72	5.48	6.28	2.74	7.7	1.96	5.29	5.73	7.97	7.04	2.51	8.44	4.14	2.13	6.19	4.76
GCTAGCAGGCCATTTGGGTCTCTCAATGACGGGC	0.644	0.258	-0.858	-1.65	-0.8	-0.469	-0.68	-0.418	-1.34	0.0129	-0.614	-0.279	-0.301	-0.264	-0.294	0.0257	-0.703	-0.594	-0.774
TCGAGTAGGTTACCAATGGGGCAATCAGCTTTCT	3.39	2.82	0.0614	0.102	-0.476	0.111	-0.71	0.261	-0.846	0.959	0.687	1.67	0.463	0.325	0.707	0.302	-0.774	0.0268	-0.712
TCTCGGAGGACACGAAGGTCAGACCTTTCCAGAG	1.65	0.996	-0.713	-0.138	1.39	2.12	0.898	2.4	0.387	3.59	3.98	3.27	3.81	1.03	1.94	3.08	1.21	2.45	1.44
TCTGCTAGGTCAACGATGGTCAGCTACTCTGCTA	4.3	4.17	-0.186	-0.6	0.254	1.42	-0.802	1.93	-0.564	4.14	3.48	4.25	5.24	0.833	2.64	3.04	0.776	1.68	-0.337
ATCTCTAGATAACCAAGTTCAGTGAATGCCGAAC	-0.316	0.0781	0.627	0.782	0.44	1.1	1.09	0.424	0.885	0.556	1.07	0.446	0.535	0.852	0.659	0.42	0.172	1.16	2.11
TCTTGTCGATCAATAGAGGTTAAGAAAGTGCGCT	1.37	0.566	1.29	0.928	0.669	2.97	0.471	1.82	-0.217	1.09	1.53	0.847	0.688	0.601	1.46	1.94	-0.159	1.86	0.435
ATACCAAGGTGATCGTGAGGTCGTTGAGACTAAC	0.478	1.15	0.272	-0.217	0.626	2.93	1.28	1.91	0.197	1.39	1.66	2.25	0.747	0.611	1.66	3.4	2.38	2.9	2.82
GCTTGTAGATCAAGGTTAAGATAGACTAAGCTAA	1.44	1.14	0.0148	-0.396	0.519	0.536	0.00293	0.825	-0.522	0.938	0.293	0.611	0.411	0.0981	1.04	1.21	-0.344	0.0807	-0.108
AAAACGAGGGCACGCTGAGTTGATAGCAGAGTAG	5.62	5.01	-0.17	0.145	0.283	1.5	0.139	0.828	-0.23	2.65	1.08	2.13	2.34	2.08	1.62	1.94	0.0518	2.53	2.26
TCGAGTAGGTTCCCAATGGGGCATTCAGCTTTCT	0.883	0.261	-1.28	-1.09	-0.805	-0.411	-1.24	-0.343	-1.9	-0.327	-0.191	-0.766	-0.954	0.269	-0.493	-0.435	-0.628	-0.37	-1.15
GCAACGAGGGCAAAGTTGATAGCATCTGTCGACG	2.74	3.19	0.065	-0.728	0.234	1.18	-0.438	1.53	-0.122	2.34	0.991	1.89	1.57	2.62	1.81	1.19	-0.191	1.26	1.21
CCTGCTAGGTCAATGGTCAGCGAAAGCAGCTCGC	4.19	4.06	0.555	-0.25	1.7	0.865	-0.255	1.87	-0.0474	3.71	2.63	3.65	4.18	1.73	2.11	2.32	0.558	0.881	-0.0463
